Assay results reported in ChEMBL document CHEMBL3433997, “St. Jude Leishmania screening dataset” (2016).

Each molecule was assayed against Solute carrier family 2, facilitated glucose transporter member 1 (Homo sapiens) (UniProt P11166) (assay: ST_JUDE_LEISH: Cytotoxicity at 2uM final concentration against transgenic Leishmania Mexicana promastigotes LmGLUT1 that are glucose transport deficient and complemented with the human glucose transporter GLUT1. Activity is measured by DNA content using SYBR green in vitro).
Type: functional

Chain of Solute carrier family 2, facilitated glucose transporter member 1 (Homo sapiens) (P11166 whole entry): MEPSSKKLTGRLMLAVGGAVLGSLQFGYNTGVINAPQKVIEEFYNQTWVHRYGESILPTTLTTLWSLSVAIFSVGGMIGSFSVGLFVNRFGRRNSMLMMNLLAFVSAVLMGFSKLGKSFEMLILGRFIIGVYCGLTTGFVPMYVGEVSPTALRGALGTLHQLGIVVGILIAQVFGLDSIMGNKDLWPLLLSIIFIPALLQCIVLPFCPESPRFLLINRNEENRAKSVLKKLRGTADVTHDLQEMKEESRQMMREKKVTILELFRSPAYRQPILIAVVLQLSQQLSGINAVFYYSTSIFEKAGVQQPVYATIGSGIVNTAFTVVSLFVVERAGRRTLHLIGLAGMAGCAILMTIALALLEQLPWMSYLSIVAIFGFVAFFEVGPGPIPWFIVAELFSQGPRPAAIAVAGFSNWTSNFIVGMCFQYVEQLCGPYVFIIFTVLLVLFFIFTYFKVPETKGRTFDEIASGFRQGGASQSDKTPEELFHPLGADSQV

Row | Compound | inhibition
1 | Cc1nnc2c(NC(=O)NC3CCCC3)cc3cc(-c4ccc(CN(C)C)cc4)ccc3n12 | 0.94%
2 | COc1ccc2ncc(F)c(CCN3CC(O)C(CNCc4ccc5ccccc5c4)C3)c2n1 (stereo not given) | 15.5%
3 | CC1CCN(CC[C@H]2CCCN2S(=O)(=O)c2cccc(NC(=O)c3ccc(-c4ccc(Cl)cc4)o3)c2)CC1 | -0.33%
4 | O=C(Nc1ccc(N2CCN(Cc3cccc(F)c3)CC2)cc1)c1cccs1 | 3.08%
5 | Cc1cc(N/N=C/c2ccc([N+](=O)[O-])cc2)c2ccc(F)cc2n1 | 2.33%
6 | O=C(/C=C/c1ccc(Cl)c(Cl)c1)N1CCN(C(=O)Nc2cccc(C(F)(F)F)c2)CC1 | 5.23%
7 | FC(F)(F)c1ccc2[nH]c(-c3ccc(-c4ccc(CN5CCN(c6ccncc6)CC5)cc4)s3)nc2c1 | 1.51%
8 | CS(=O)(=O)c1ccc(CNCc2ccc(-c3cccc(-c4nc5cc(C(F)(F)F)ccc5[nH]4)c3)cc2)cc1 | 3.2%
9 | COc1ccc2nccc([C@@H](O)CN3C4CCC3CC(NCc3ccc5c(n3)NC(=O)CS5)C4)c2n1 (stereo not given in full) | 1.63%
10 | Cc1ccccc1CCNC(=O)c1ccc(N2CCN(c3ccncc3)CC2)nc1 | 3.94%
11 | Cc1cccc2nc(-c3ccc(-c4ccc(NC(=O)Nc5ccsc5)cc4)cc3)[nH]c12 | 0.7%
12 | COc1ccc(-c2cccc(NC(=O)c3ccc(C#N)cc3)c2)cc1CN1CCCN(C)CC1 | 3.34%
13 | COc1ccc(-c2cccc(NC(=O)c3cccc(Cl)c3)c2)cc1CN1CCC(O)CC1 | 8.59%
14 | Cc1nc2nc(N)nc(N)c2c(C)c1Cc1cccc(F)c1 | 2.65%
15 | Cc1[nH]n(-c2cccc(C(F)(F)F)c2)c(=O)c1-c1ccc(Cl)cc1 | 3.56%
16 | COc1cc2nc(N3CCC(CNC(=O)c4ccc(-c5ccc(C(=O)N(C)C)cc5C)cc4)CC3)nc(N3CCN(C)CC3)c2cc1OC | -0.31%
17 | Cc1ccccc1CNC(=O)Nc1cccc(-c2csc(NC(=N)N)n2)c1 | 0.55%
18 | CCN(CCCN1CCCCC1)c1cc(C)nc(Nc2cccc(OC(F)(F)F)c2)n1 | 1.17%
19 | Cc1cccc(CN2CCCN(Cc3cccc(C(=O)Nc4ccc(C(C)(C)C)cc4)c3)CC2)c1 | 3.43%
20 | CC(=O)c1ccc2c(c1)CCN(CCC1CCC(NC(=O)c3cc4ccccc4[nH]3)CC1)CC2 (stereo not given) | 2.67%

Row | Compound | inhibition
21 | O=C(Nc1ccsc1)Nc1cccc(-c2cccc(-c3nc4ccccc4[nH]3)c2)c1 | 9.79%
22 | CC1CCCC(C)N1C[C@@H](O)CNS(=O)(=O)c1cccc(C(F)(F)F)c1 (stereo not given in full) | 0.21%
23 | Cc1cccn2c(=O)c3cc(C(=O)NCCc4ccccc4)c(=N)n(CCCOC(C)C)c3nc12 | 8.75%
24 | O=C(Nc1nc(-c2ccccn2)cc2ccccc12)c1cccc(Cl)c1 | 10.1%
25 | O=c1cc(NCCCNCc2scc3c(Cl)cc(C(F)(F)F)nc23)[nH]c2ccccc12 | 2.13%
26 | O=C(COc1ccccc1)NC1CCN(c2ccnc3cc(Cl)ccc23)C1 (stereo not given) | 0.14%
27 | COCCNCc1cccc(-c2ccccc2CN(C(=O)c2ccc3c(c2)OCO3)c2ccc(OC)cc2)c1 | 4.69%
28 | O=C(N[C@@H](Cc1ccccc1)C(=O)NC1CCCCC1)c1ccc(O)c(-c2ccc(Cl)c(Cl)c2)c1 | -0.99%
29 | COc1ccc2[nH]ccc(=NN=Cc3ccccc3Cl)c2c1 | 7.36%
30 | Cc1cc(-c2nc3ccc(C(=O)NCc4ccccc4)cc3n2C2CCN(C(=O)c3ccc(-c4ccccc4)cc3)CC2)ccn1 | 1.02%
31 | CCC[C@@H]1CCN[C@H]([C@H](O)c2ccnc3ccc(OC)cc23)C1 | 4.68%
32 | CC(=O)N1CCC(C(=O)Nc2ccc(-c3cccc(-c4nc5cc(C(F)(F)F)ccc5[nH]4)c3)cc2)CC1 | 0.57%
33 | COC(=O)c1ccccc1N1CCN(CCCCNC(=O)c2ccc(NC(=O)c3cc(Cl)cc(Cl)c3)cc2)CC1 | 3.86%
34 | CN1CCN(c2ccnc3ccc(NC(=O)Nc4ccc(Cl)c(Cl)c4)cc23)CC1 | 6.24%
35 | CN1CCC(C(=O)Nc2cccc(-c3ccc(-c4nc5cc(C(F)(F)F)ccc5[nH]4)cc3)c2)CC1 | 4.82%
36 | NC1CCN(Cc2cccc(-c3ccc(-c4nc5ccccc5[nH]4)s3)c2)C1 (stereo not given) | 3.94%
37 | CCCOc1cc(OCCC)cc(-c2cc(=O)c3ccccc3[nH]2)c1 | 0.94%
38 | COc1cccc2[nH]c(NCCCNCc3cc(Br)cc(Br)c3)nc12 | 3.51%
39 | COc1ccc(-c2ccc(NC(=O)c3ccc(F)cc3)cc2)cc1CNC(C)C | 0.84%
40 | CC(C)CN(C)c1ncnc2c1nc(-c1cncc(C#N)c1)n2CCNCc1ccccc1 | 3.34%

The molecules below were run against Hexose transporter 1 (Plasmodium falciparum) (UniProt O97467) (assay: ST_JUDE_LEISH: Cytotoxicity at 2uM final concentration against transgenic Leishmania Mexicana promastigotes LmPfHT that are glucose transport deficient and complemented with the Plasmodium falciparum hexose transporter. Activity is measured by DNA content using SYBR green in vitro).
Type: functional

Row | Compound | inhibition
41 | Cc1nnc2c(NC(=O)NC3CCCC3)cc3cc(-c4ccc(CN(C)C)cc4)ccc3n12 | 1.31%
42 | COc1ccc2ncc(F)c(CCN3CC(O)C(CNCc4ccc5ccccc5c4)C3)c2n1 (stereo not given) | 16.6%
43 | CC1CCN(CC[C@H]2CCCN2S(=O)(=O)c2cccc(NC(=O)c3ccc(-c4ccc(Cl)cc4)o3)c2)CC1 | 1.69%
44 | O=C(Nc1ccc(N2CCN(Cc3cccc(F)c3)CC2)cc1)c1cccs1 | 2.27%
45 | Cc1cc(N/N=C/c2ccc([N+](=O)[O-])cc2)c2ccc(F)cc2n1 | 3.03%
46 | O=C(/C=C/c1ccc(Cl)c(Cl)c1)N1CCN(C(=O)Nc2cccc(C(F)(F)F)c2)CC1 | 4.67%
47 | FC(F)(F)c1ccc2[nH]c(-c3ccc(-c4ccc(CN5CCN(c6ccncc6)CC5)cc4)s3)nc2c1 | -1.36%
48 | CS(=O)(=O)c1ccc(CNCc2ccc(-c3cccc(-c4nc5cc(C(F)(F)F)ccc5[nH]4)c3)cc2)cc1 | 3.79%
49 | COc1ccc2nccc([C@@H](O)CN3C4CCC3CC(NCc3ccc5c(n3)NC(=O)CS5)C4)c2n1 (stereo not given in full) | 1.76%
50 | Cc1ccccc1CCNC(=O)c1ccc(N2CCN(c3ccncc3)CC2)nc1 | 1.96%
51 | Cc1cccc2nc(-c3ccc(-c4ccc(NC(=O)Nc5ccsc5)cc4)cc3)[nH]c12 | -0.26%
52 | COc1ccc(-c2cccc(NC(=O)c3ccc(C#N)cc3)c2)cc1CN1CCCN(C)CC1 | 2.59%
53 | COc1ccc(-c2cccc(NC(=O)c3cccc(Cl)c3)c2)cc1CN1CCC(O)CC1 | 6.33%
54 | Cc1nc2nc(N)nc(N)c2c(C)c1Cc1cccc(F)c1 | 1.14%
55 | Cc1[nH]n(-c2cccc(C(F)(F)F)c2)c(=O)c1-c1ccc(Cl)cc1 | 6.35%
56 | COc1cc2nc(N3CCC(CNC(=O)c4ccc(-c5ccc(C(=O)N(C)C)cc5C)cc4)CC3)nc(N3CCN(C)CC3)c2cc1OC | 0.88%
57 | Cc1ccccc1CNC(=O)Nc1cccc(-c2csc(NC(=N)N)n2)c1 | 0.56%
58 | CCN(CCCN1CCCCC1)c1cc(C)nc(Nc2cccc(OC(F)(F)F)c2)n1 | 1.62%
59 | Cc1cccc(CN2CCCN(Cc3cccc(C(=O)Nc4ccc(C(C)(C)C)cc4)c3)CC2)c1 | 2.22%
60 | CC(=O)c1ccc2c(c1)CCN(CCC1CCC(NC(=O)c3cc4ccccc4[nH]3)CC1)CC2 (stereo not given) | -0.31%

Row | Compound | inhibition
61 | O=C(Nc1ccsc1)Nc1cccc(-c2cccc(-c3nc4ccccc4[nH]3)c2)c1 | 10.8%
62 | CC1CCCC(C)N1C[C@@H](O)CNS(=O)(=O)c1cccc(C(F)(F)F)c1 (stereo not given in full) | 0.37%
63 | Cc1cccn2c(=O)c3cc(C(=O)NCCc4ccccc4)c(=N)n(CCCOC(C)C)c3nc12 | 6.64%
64 | O=C(Nc1nc(-c2ccccn2)cc2ccccc12)c1cccc(Cl)c1 | 9.58%
65 | O=c1cc(NCCCNCc2scc3c(Cl)cc(C(F)(F)F)nc23)[nH]c2ccccc12 | 2.43%
66 | O=C(COc1ccccc1)NC1CCN(c2ccnc3cc(Cl)ccc23)C1 (stereo not given) | 1%
67 | COCCNCc1cccc(-c2ccccc2CN(C(=O)c2ccc3c(c2)OCO3)c2ccc(OC)cc2)c1 | 4.93%
68 | O=C(N[C@@H](Cc1ccccc1)C(=O)NC1CCCCC1)c1ccc(O)c(-c2ccc(Cl)c(Cl)c2)c1 | 0.22%
69 | COc1ccc2[nH]ccc(=NN=Cc3ccccc3Cl)c2c1 | 12.6%
70 | Cc1cc(-c2nc3ccc(C(=O)NCc4ccccc4)cc3n2C2CCN(C(=O)c3ccc(-c4ccccc4)cc3)CC2)ccn1 | -0.07%
71 | CCC[C@@H]1CCN[C@H]([C@H](O)c2ccnc3ccc(OC)cc23)C1 | 3.5%
72 | CC(=O)N1CCC(C(=O)Nc2ccc(-c3cccc(-c4nc5cc(C(F)(F)F)ccc5[nH]4)c3)cc2)CC1 | 3.33%
73 | COC(=O)c1ccccc1N1CCN(CCCCNC(=O)c2ccc(NC(=O)c3cc(Cl)cc(Cl)c3)cc2)CC1 | 5.53%
74 | CN1CCN(c2ccnc3ccc(NC(=O)Nc4ccc(Cl)c(Cl)c4)cc23)CC1 | 6.07%
75 | CN1CCC(C(=O)Nc2cccc(-c3ccc(-c4nc5cc(C(F)(F)F)ccc5[nH]4)cc3)c2)CC1 | 2.75%
76 | NC1CCN(Cc2cccc(-c3ccc(-c4nc5ccccc5[nH]4)s3)c2)C1 (stereo not given) | 2.41%
77 | CCCOc1cc(OCCC)cc(-c2cc(=O)c3ccccc3[nH]2)c1 | 6.37%
78 | COc1cccc2[nH]c(NCCCNCc3cc(Br)cc(Br)c3)nc12 | 1.26%
79 | COc1ccc(-c2ccc(NC(=O)c3ccc(F)cc3)cc2)cc1CNC(C)C | 1.24%
80 | CC(C)CN(C)c1ncnc2c1nc(-c1cncc(C#N)c1)n2CCNCc1ccccc1 | 3.26%
